PubChem BioAssay (NCATS)
Inconclusive results are not listed. The source made the active and inactive calls. Calls follow the shape of the dose curve; as a rule, active = well fitted inhibition curve with a large enough effect; inconclusive = small, poorly fitted or top-dose-only effect; inactive = flat fitted curve, though single readings scatter.

Legend:
Experiment in all cases: qHTS profiling for inhibitors of Plasmodium falciparum proliferation (AID 504749); also: nearly all actives have a fitted effect of over 60% in size
Settings in all cases: P. falciparum in erythrocytes, SYBR Green DNA, 72 h; series mostly up to 28.7 µM
3D7 = system: 3D7
In short: (§1)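 SYBR Green fluorescence (ex 485 nm, em 535 nm) reports parasite DNA after 72 h compound exposure of infected red cells at 0.3% parasitemia, 2.5% hematocrit; signal normalized to 0.29 uM artemisinin and vehicle wells.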

7G8 = system: 7G8
In short: as §1

AA1029 = system: AA1029
In short: as §1

C2A = system: C2A
In short: as §1

CP185 = system: CP185
In short: as §1

CP191 = system: CP191
In short: as §1

CP217 = system: CP217
In short: as §1

CP237 = system: CP237
In short: as §1

CP250 = system: CP250
In short: as §1

CP252 = system: CP252
In short: as §1

CP256 = system: CP256
In short: as §1

DFO2036 = system: DFO2036
In short: as §1

Dd2 = system: Dd2
In short: as §1

ECU = system: ECU
In short: as §1

FAB9 = system: FAB9
In short: as §1

P94_40 = system: P94_40
In short: as §1

PC15 = system: PC15
In short: as §1

SC27B = system: SC27B
In short: as §1

TAB109 = system: TAB109
In short: as §1

TAB165 = system: TAB165
In short: as §1

Measured: Potency

O=C(O)c1cc(O)c2c(c1)[C@H]([C@H]1c3cc(C(=O)O)cc(O)c3C(=O)c3c(O[C@@H]4OC(CO)C(O)C(O)C4O)cccc31)c1cccc(O[C@@H]3OC(CO)C(O)C(O)C3O)c1C2=O (stereo not given in full)
inactive: 3D7 | 7G8 | AA1029 | C2A | CP185 | CP191 | CP217 | CP237 | CP250 | CP252 | CP256 | DFO2036 | Dd2 | ECU | FAB9 | P94_40 | PC15 | SC27B | TAB109 | TAB165
